Experimental data: PubChem BioAssay (NCATS)
Several values for one entry are separate records, joined by “and”; a condition that tells them apart may be missing. Identical values can stand only once. Records with an inconclusive call do not appear. Activity calls are given as the source filed them. Calls follow the shape of the dose curve; as a rule, active = well fitted curve in the direction sought with a large enough effect; inconclusive = small, poorly fitted or top-dose-only effect, or another doubt; inactive = no such curve, though single readings can be large or run the other way.

Assay: qHTS Assay for Identifying Gametocytocidal Compounds (AID 743244);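 as to max response: actives lower the fluorescent signal which means gametocytes are killed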
Conditions: P. falciparum 3D7 stage III-V gametocytes, alamarBlue, 72 h; max response: stronger effect = lower value
Description: Malaria cases and deaths have dropped 50% in 29 countries since 2000 due to the combined effects of long-lasting insecticidal bednets, indoor residual spraying, and artemisinin-based combination therapies (ACTs). This success has raised hopes for malaria eradication and consequently stimulated interest in developing new reagents that block gametocyte transmission such as novel and safe gametocytocidal drugs. However, previous drug development efforts have focused primarily on the asexual parasites that cause symptoms, but not malaria transmission. Consequently, patients can remain infectious for weeks after the clearance of asexual parasites and clinical symptoms. To be transmitted from person to person via a mosquito, the parasites must switch from asexual to sexual development and produce male and female gametocytes. Malaria gametocytes consist of five stages (I, II, III, IV and V). The late stage gametocytes (III, IV and V) are difficult to be cultured in vitro and the long lifespan of mature gametocytes allows them being transmitted from host to mosquitoes unless they are completely eliminated by gametocytocidal agents. To identify gametocytocidal compounds which are capable of killing late stage P. falciparum gametocytes, a high throughput gametocyte viability assay was employed. This assay uses oxidoreduction indicator, alamarBlue, as a general measure of metabolic activity of gametocytes. Within live cells, the nonfluorescent resazurin is reduced to resorufin, a bright red fluorescence dye. Fluorescence decreases upon treatment of gametocytocidal compounds. P. falciparum gametocyte (3D7 strain) was used in this study.
The 1536-well gametocycidal viability assay was based on the previous method of Tanaka et al. Stage III-V gametocytes were tested against three compound libraries, including 4265 compounds from NCGC pharmaceutical collection, 400 from Malaria Box library, and 550 from an internal collection of kinase inhibitors. Briefly, 2.5 ul/well incomplete medium was dispensed into each well of 1,536-well plates using the Multidrop Combi followed by 23 nl compound transferring using the NX-TR Pintool (WAKO Scientific Solutions, San Diego, CA). Then, 2.5 ul/well of gametocytes was dispensed with a seeding density of 20,000 cells/well using the Multidrop Combi. The assay plates were incubated for 72 h at 37C with 5% CO2. After addition of 5 ul/well of 2X AlamarBlue dye (Life Technologies, cat. no. DAL1100), the plates were incubated for 24 h at 37C with 5% CO2 and then were read in a fluorescence detection mode (Ex = 525 nm, Em = 598 nm) on a ViewLux plate reader (PerkinElmer).
% is scaled to controls: 0 for no effect and ±100 for the full control effect; potency is read from the fitted curve at half-maximal effect.

| SMILES | max response | Potency |
| --- | --- | --- |
| CNC(C)Cc1ccc2c(c1)OCO2 (stereo not given) | -4.91% (inactive) |  |
| CCOP(=S)(OCC)O/N=C(\C#N)c1ccccc1 | -3.66% (inactive) |  |
| COP(=S)(OC)Oc1ccc(S(N)(=O)=O)cc1 | 5.01% (inactive) |  |
| ClC1=C(Cl)C2(Cl)C(CBr)CC1(Cl)C2(Cl)Cl (stereo not given) | -1.6% (inactive) |  |
| C[C@]12CC[C@H]3[C@@H](CCC4=CC(=O)CC[C@@H]43)[C@@H]1CC[C@@H]2O | -13.9% (inactive) and -1.26% (inactive) |  |
| CN(C)C(=S)SC(=S)N(C)C |  | 0.794 µM (active) |
| NC(=O)CN1CCCC1=O | 0.359% (inactive) and -8.59% (inactive) |  |
| CC1=C2[C@H]3OC(=O)[C@@H](C)[C@@H]3CC[C@@]2(C)C=CC1=O | 4.47% (inactive) |  |
| Cc1c(Cl)c(=O)oc2cc(OP(=O)(OCCCl)OCCCl)ccc12 | 22.1% (inactive) |  |
| COP(=S)(OC)Oc1ccc(Sc2ccc(OP(=S)(OC)OC)cc2)cc1 | 1.05% (inactive) |  |
| C[C@@H]1C[C@@H]([C@H](O)CC2CC(=O)NC(=O)C2)C(=O)[C@@H](C)C1 |  | 2.82 µM (active) |
| C[N+](C)(C)CCOC(=O)C(O)(c1ccccc1)c1ccccc1 | -1.74% (inactive) |  |
| COc1cc(C[C@@H](C)N)c(OC)cc1C | -6.71% (inactive) |  |
| NCc1cccnc1 | -3.33% (inactive) |  |
| CCOC(=O)NC(C)(C)Cc1ccc(Cl)cc1 | -1.19% (inactive) |  |
| COc1ccc2[nH]cc(CCN(C(C)C)C(C)C)c2c1 | -5.46% (inactive) |  |
| O=C(CCl)c1ccc(Cl)cc1Cl | 14.5% (inactive) and 7.69% (inactive) |  |
| CCN(Cc1ccc(Cl)nc1)/C(=C/[N+](=O)[O-])NC | 8.58% (inactive) |  |
| CN(C)C(=O)Oc1cc(OC(=O)N(C)C)cc(C(O)CNC(C)(C)C)c1 (stereo not given) | 14.4% (inactive) |  |
| O=C(O)c1nn(Cc2ccc(Cl)cc2Cl)c2ccccc12 | -7.97% (inactive) and 31% (inactive) |  |

| SMILES | max response | Potency |
| --- | --- | --- |
| COc1cc(CC(C)N)cc2c1OCO2 (stereo not given) | -6.22% (inactive) |  |
| CC(C)C(Br)C(=O)NC(N)=O (stereo not given) | 6.08% (inactive) |  |
| Oc1c(Br)cc(Br)cc1Br | -0.35% (inactive) |  |
| CC[C@H]1C[C@@H]2C[C@H]3c4[nH]c5ccc(OC)cc5c4CCN(C2)[C@@H]13 | 5.97% (inactive) |  |
| CN1C(=O)CN=C(c2ccccc2)c2cc(Cl)ccc21 | -5.96% (inactive) |  |
| CN1C(=O)CN=C(c2ccccc2)c2cc([N+](=O)[O-])ccc21 | 4.86% (inactive) |  |
| CC[C@H]1C[C@H]2[C@@H]3CCC4=CC(=O)CC[C@@H]4[C@H]3CC[C@]2(C)[C@H]1O | -17.8% (inactive) |  |
| CN1C[C@H](C(=O)N[C@]2(C)O[C@@]3(O)[C@@H]4CCCN4C(=O)[C@H](Cc4ccccc4)N3C2=O)C[C@@H]2c3cccc4[nH]cc(c34)C[C@H]21 |  | 2.35 µM (active) |
| Cc1nnc2n1-c1sc(CCC(=O)N3CCOCC3)cc1C(c1ccccc1Cl)=NC2 | -5.44% (inactive) and -14.1% (inactive) |  |
| CN(C)CCc1c[nH]c2ccc(O)cc12 | -10.2% (inactive) |  |
| CNC(=O)Oc1cccc2ccccc12 |  | 35.5 µM (active) |
| O=c1n(Cl)c(=O)n(Cl)c(=O)n1Cl | -4.5% (inactive) |  |
| CCN(CC)CCCN(c1ccccc1)C1Cc2ccccc2C1 |  | 8.91 µM (active) |
| O=C(Nc1ccc(Cl)cc1)Nc1ccc(Cl)c(C(F)(F)F)c1 |  | 12.6 µM (active) |
| COc1ccc2c3c1O[C@H]1[C@@H](O)C=C[C@H]4[C@@H](C2)N(C)CC[C@@]341 | 7.49% (inactive) |  |
| C[C@]12Cc3nonc3C[C@@H]1CC[C@@H]1[C@@H]2CC[C@@]2(C)[C@H]1CC[C@]2(C)O | -3.73% (inactive) |  |
| CC(C)[N+](C)(CCC(C(N)=O)(c1ccccc1)c1ccccc1)C(C)C | 0.0209% (inactive) |  |
| Clc1ccc(CSC(Cn2ccnc2)c2ccc(Cl)cc2Cl)cc1 (stereo not given) |  | 3.98 µM (active) |
| Cc1ncc2n1-c1ccc(Cl)cc1C(c1ccccc1F)=NC2 | -2.43% (inactive) |  |
| CCCCCOc1ccc(C2SC(=O)NC2=O)cc1OCC (stereo not given) | 38.7% (inactive) |  |
